Screening data from PubChem BioAssay.
Only a selection was taken, and hits are over-represented in it overall.
Methyltransferases: Primary Screen for Target Class Profiling of Small Molecule Inhibitors of Methyltransferases; calls only at 40 µM; hit rate 3.9% among 25,000; purified enzyme, MTase-Glo SAH luminescence; active compounds read low; call rule not given here
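Each enzyme was assayed with SAM and its substrate. SAH formation detected by MTase-Glo luminescence; single-point 40 uM screen[…].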
Large screens that a line does not name were inactive.

CC(C)OCCCN1C(=O)c2cc3ccccc3n2CC1(C)C(=O)NC1CCCCC1 (centres undefined)	none
CC1CCCC(NC(=O)CCn2ccc3cc(S(=O)(=O)N4CCCC4)ccc32)C1C (centres undefined)	none
O=C(CCCc1nnc2n3nc(-c4ccccc4)nc3c3ccccc3n12)N1CCC(N2CCCCC2)CC1	Methyltransferases active
O=C(CCn1ccc2cc(S(=O)(=O)N3CCCC3)ccc21)NC1CCN(Cc2ccccc2)CC1	none
Cc1ccc(Cn2c(=O)c3ccc(C(=O)NC(C)C)cc3n3c(=O)n(CC(=O)NC4CCCC4)nc23)cc1	none
CCc1nc2cc(N3CCC(C(=O)NCc4cccnc4)CC3)cnc2nc1CC	none
Cc1ccccc1CN1C(=O)c2ccc(-c3ccco3)n2CC1(C)C(=O)NC1CCCCCC1 (centres undefined)	none
NC(=NCCCCCCN=C(N)/N=C(\N)Nc1ccc(Cl)cc1)/N=C(\N)Nc1ccc(Cl)cc1	Methyltransferases active
CC1(C)CC[C@]2(C(=O)O)CC[C@]3(C)C(=CCC4[C@@]5(C)C(=O)C[C@H](O)[C@@](C)(CO)C5CC[C@]43C)[C@@H]2C1 (some centres undefined)	none
CCOC(=O)c1cnc2ccc(Br)cc2c1Nc1ccc(C(C)=O)cc1	none
COc1ccc2c(c1)c(NC(C)=O)c1n2CC(C)(C(=O)NC2CCCCCC2)N(CCN(C)C)C1=O (centres undefined)	none
CCCC[C@@]1(C2CCCC2)Cc2cc(OCC(=O)O)c(Cl)c(Cl)c2C1=O	Methyltransferases active
N.N.N.N.N.N.N.N.N.N.N.N.N.N.O.O.[Ru+4].[Ru+5].[Ru+5]	Methyltransferases active
CN(C)Cc1nnc(C2CC(NC(=O)Cc3c(F)cccc3Cl)C2)n1C (centres undefined)	none
Cc1ccc(S(=O)(=O)c2nnn3c2nc(N2CCCC(C)C2)c2ccccc23)cc1 (centres undefined)	none
Cn1c(=O)n(C)c2cc(S(=O)(=O)Nc3ccc(N4CCOCC4)cc3)c(Cl)cc21	none
COc1ccccc1-c1ccc(C(=O)N2CCC(C(=O)Nc3ccccc3Cl)CC2)cc1	none
CC(C)CCN1C(=O)c2ccc(-c3ccco3)n2CC1(C)C(=O)NC1CCCCCCC1 (centres undefined)	none
COc1cccc(N2C(=O)c3cc(C(C)(C)C)nn3CC2(C)C(=O)NC2CCCCCC2)c1 (centres undefined)	none
COC(=O)c1ncn2c1C(=O)N(Cc1ccc(C)o1)C(C)(C(=O)NC1CCCCC1)C2 (centres undefined)	none
CC1CC(O)C2(C)C(C(=O)O)=CCCC2C1(C)CCc1ccoc1 (centres undefined)	Methyltransferases active
Cn1c(C(=O)Nc2ccc3c(c2)OCO3)cc2c1CCN(Cc1cccc(F)c1)C2	none
CCN1CCN(Cc2ccc(-c3cc4c(NC(C)c5ccccc5)ncnc4[nH]3)cc2)CC1 (centres undefined)	Methyltransferases active
O=C1c2ccccc2C(=O)c2cc(S(=O)(=O)N(CCO)CCO)ccc21	Methyltransferases active
Cc1ccc(C)c(Cn2nc3n(CCCOC(C)C)c(=O)c4ccccc4n3c2=O)c1	none
COC(=O)c1ncn2c1C(=O)N(c1cccc(C)c1C)C(C)(C(=O)NCc1ccccc1OC)C2 (centres undefined)	none
CC1(C(=O)NC2CCCCC2)Cn2c(cc3ccccc32)C(=O)N1C1CCCCCC1 (centres undefined)	none
N#Cc1ccc2[nH]cc(CCCCN3CCN(c4ccc5oc(C(N)=O)cc5c4)CC3)c2c1	Methyltransferases active
CS(=O)(=O)N1CCc2c(-c3cnc(N)nc3)nc(N3CCOCC3)nc21	none
CN1CCN(CCNC(=O)CCn2ccc3cc(S(=O)(=O)N4CCCCC4)ccc32)CC1	none
COC(=O)Cn1nc(-c2cccc(OC)c2)c2ccccc21	none
CC1(C(=O)NC2CCCCCC2)Cn2nc(-c3cccs3)cc2C(=O)N1Cc1ccc(F)cc1 (centres undefined)	none
CCOC(=O)c1cc2n(n1)CC(C)(C(=O)NC1CCCCCC1)N(Cc1cccc(C)c1)C2=O (centres undefined)	none
O=C(CCCc1nnc2n3nc(-c4ccccc4)nc3c3ccccc3n12)NCCc1ccccc1	none
Cn1c(=O)c2ccc(C(=O)NC3CCCCC3)cc2n2c(SCc3ccccc3)nnc12	none
O=c1[nH]c(=S)[nH]c(-c2ccccc2)c1Cc1c(O)ccc2ccccc12	Methyltransferases active
CC(C)Cn1c(=O)c2cc(F)ccc2n2c(SCc3ccc(F)cc3)nnc12	none
CC1(C(=O)NCc2ccc(Cl)cc2)Cn2c(ccc2-c2ccco2)C(=O)N1CCC1=CCCCC1 (centres undefined)	none
Cn1c(=O)c2ccc(C(=O)NC3CCCC3)cc2n2c(=O)n(Cc3ccc(F)cc3)nc12	none
COc1ccccc1CNC(=O)C1(C)Cn2cnc(C(=O)NCc3ccccc3Cl)c2C(=O)N1C1CC1 (centres undefined)	none
Cc1cc2[nH]c(=O)[nH]c2cc1S(=O)(=O)N1CCCC1	none
COc1ccc(S(=O)(=O)NCC2Cn3cccc3C(=O)N2Cc2ccccc2)cc1 (centres undefined)	none
c1nc(NC2CCCCCC2)c2cc(CNC[C@H]3CCCO3)sc2n1	none
O=C(Cn1ccc2cc(S(=O)(=O)N3CCCC3)ccc21)NCCc1cccs1	none
CCCn1c(=O)c2ccc(Cl)cc2n2c(=O)n(CC(=O)NC3CCCCC3)nc12	none
O=C1c2ccccc2-c2nc3nnnn3nc21 (tested in a mixture with another compound)	Methyltransferases active
O=C(CCc1nnc2n(Cc3ccccc3Cl)c(=O)c3ccccc3n12)NCCN1CCCC1	none
C[C@@H]1O[C@@H](O[C@@H]2[C@@H](O)[C@H](O[C@H]3[C@H](O[C@H]4CC[C@@]5(C)C(CC[C@]6(C)C5CC=C5[C@@H]7CC(C)(C)CC[C@]7(C(=O)O[C@@H]7O[C@H](CO)[C@@H](O)[C@H](O)[C@H]7O)CC[C@]56C)C4(C)C)O[C@H](C(=O)O)[C@@H](O)[C@@H]3O)OC[C@H]2O)[C@H](O)[C@H](O)[C@H]1O (some centres undefined)	none
COc1ccc(-c2cc3n(n2)CC(C)(C(=O)NCc2ccccc2)N(c2cc(C)ccc2C)C3=O)cc1 (centres undefined)	none
CCOCCCN1C(=O)c2ccc(-c3ccco3)n2CC1(C)C(=O)NC1CCCC1 (centres undefined)	none
O=C(CCc1nnc2n(Cc3ccccc3Cl)c(=O)c3ccccc3n12)NCCN1CCOCC1	none
C=CCn1c(=O)c2ccc(C(=O)NC(C)C)cc2n2c(=O)n(CC(=O)Nc3ccccc3F)nc12	none
Cc1c(CN2CCN(S(C)(=O)=O)CC2)sc2c(N3CCOCC3)nc(-c3cnc(N)nc3)nc12	Methyltransferases active
CCc1ccccc1NC(=O)Cn1nc2n(CC(C)C)c(=O)c3ccc(C(=O)NC(C)C)cc3n2c1=O	none
CC1(C)CC[C@]2(C(=O)O[C@@H]3O[C@H](CO)[C@@H](O)[C@H](O)[C@H]3O)CC[C@]3(C)C(=CCC4[C@@]5(C)CC[C@H](O[C@@H]6O[C@H](C(=O)O)[C@H](O)[C@H](O)[C@H]6O)C(C)(C)C5CC[C@]43C)[C@@H]2C1 (some centres undefined)	Methyltransferases active
CN1C(=O)c2cc(C(=O)NCCc3ccccc3)nn2CC1(C)C(=O)NC1CCCCC1 (centres undefined)	none
COc1ccccc1Nc1ncc2c(n1)CN(C(=O)c1cc3ccccc3n1C)CCN2	none
COc1ccc(C2c3cccn3-c3sc4c(c3CN2C(=O)NCc2cccc(OC)c2)CCCC4)cc1 (centres undefined)	none
COC(=O)c1ncn2c1C(=O)N(Cc1ccc(C)o1)C(C)(C(=O)NCc1ccccc1)C2 (centres undefined)	none
Cc1ccc2n1CCN(C(=O)Nc1cccc(Cl)c1)C2C(C)C (centres undefined)	none
COc1ccc(CNC(=O)C2(C)Cn3cnc(C(=O)NCc4cccc(F)c4)c3C(=O)N2C2CC2)cc1 (centres undefined)	none
